SMILES strings stand for the structures. Where “and” joins values, the source holds several entries; their conditions need not be identical. Identical values can stand only once. Results filed as inconclusive are left out. A call without a number means that no potency is given here. Some structures have more than one record in an assay (separate samples or runs), and their calls can disagree. Calls of active or inactive are those of the source. Calls follow the shape of the dose curve; as a rule, active = well fitted cell-killing curve with a large enough effect in the repeat runs; inconclusive = weak or mixed curves; inactive = flat fitted curve, though single readings scatter.
Potency is read from the fitted curve at half-maximal effect.

The test in a line: qHTS RealTime-Glo MT Cell Viability Assay in HepG2 cells - 8 hour (AID 1224873). Also: nearly all actives have a fitted effect of over 55% in size. The note with it: RealTime-Glo luminescence; series mostly up to 76.8 µM. From the text: National Center for Advancing Translational Sciences [NCATS]
NIH Chemical Genomics Center [NCGC]
U.S. Environmental Protection Agency [EPA]
National Institutes of Environmental Health Sciences [NIEHS]
National Toxicology Program [NTP]
U.S. Food and Drug Administration [FDA]
Measure of cell viability is critical in the cell-base assay. Analysis of cell viability is necessary for the characterization of cell responses to cytotoxic drugs and environmental stress. A RealTime-Glo MT Cell Viability Assay to monitor cell viability in real time of continues cell culture during 40 hours of compound treatment was used to screen Tox21 10K library compounds in HepG2 cells. The RealTime-Glo MT Cell Viability Assay is a nonlytic, homogeneous, bioluminescent method to measure cell viability in real time using a simple, plate-based method. The assay involves adding NanoLuc luciferase and a cell-permeant prosubstrate to cells in culture. Viable cells reduce the proprietary prosubstrate to generate a substrate for NanoLuc luciferase. This substrate diffuses from cells into the surrounding culture medium, where it is rapidly used by the NanoLuc Enzyme to produce a luminescent signal. The signal correlates with the number of viable cells, making the assay well suited for cytotoxicity studies.
Tox21 Assay Protocol Summary:
The mixture of HepG2 cell suspension and reagents were dispensed at 600cells/6 ul/well in 1536-well tissue culture treated black solid bottom plates using a Multidrop dispenser. After the assay plates were incubated at a 37 C/5% CO2 incubator for 5 hours, 23 nL of compounds dissolved in DMSO, positive and negative controls was transferred to the assay plate by a pintool work station. The plates were incubated at 37 C for 40 hours. The luminescence intensity were measured at 0h, 8h, 16h, 24h, 32h and 40h time points using ViewLux plate reader during compound treatment.
Turning to `CC(C)(c1ccccc1)c1ccc(O)cc1`, the Potency result was “inactive and 49 µM (active)”.

`COP(=S)(OC)Oc1ccc(Sc2ccc(OP(=S)(OC)OC)cc2)cc1`: the Potency result was “inactive”.

For the molecule `[CH3][Sn]([Cl])([Cl])[Cl]`, the Potency entry is “inactive”.

As to `CCOP(=S)(OCC)OP(=S)(OCC)OCC`, the Potency entry is “inactive”.

Consider `CC[n+]1c(-c2ccccc2)c2cc(N)ccc2c2ccc(N)cc21`, for which the Potency result is “inactive”.

Regarding `Nc1ccc([N+](=O)[O-])cc1N`, the Potency result is “inactive”.

For `S=c1[nH]c2ccccc2[nH]1`, the Potency result is “inactive”.

On to `ClC(Cl)(Cl)Br`, for which the Potency result is “inactive”.

Consider `Brc1ccc(Br)cc1`, for which the Potency result is “inactive”.

Regarding `Clc1cccc(Cl)c1`, the Potency result was “inactive”.

As to `C=C(C)C#N`, the Potency result is “inactive”.

`Cc1ccc(N=CN(C)C=Nc2ccc(C)cc2C)c(C)c1`: the Potency entry is “inactive”.

As for `CC(C)(c1ccc(OCC2CO2)cc1)c1ccc(OCC2CO2)cc1` (stereo not given), the Potency result was “inactive”.

Take `N#CCCCCC#N`: the Potency result was “inactive”.

Turning to `NC(=O)CN1CCCC1=O`, the Potency entry is “inactive”.

With `C[N+](C)(C)C`, the Potency result was “inactive”.

For the molecule `N#CC(c1ccccc1)c1ccccc1`, the Potency entry is “inactive”.

In the case of `Oc1ccc(Cl)cc1Cl`, the Potency entry was “inactive”.

With `CS(=O)(=O)NC(=O)c1cc(Oc2ccc(C(F)(F)F)cc2Cl)ccc1[N+](=O)[O-]`, the Potency result was “inactive”.

For the molecule `ClC(Cl)(Cl)c1ccccc1`, the Potency result is “inactive”.

For `COc1ccc(CO)cc1`, the Potency entry is “inactive”.

`[Cl-].[Cl-].[Cl-].[Fe+3]`: the Potency result is “inactive”.

For `CCOC(=O)c1ccccc1N`, the Potency entry was “inactive”.

Consider `O=C(O)c1nn(Cc2ccc(Cl)cc2Cl)c2ccccc12`, for which the Potency entry was “inactive”.

Take `CNC(=O)Oc1cccc2c1OC(C)(C)C2`: the Potency result is “inactive”.

With `ClC(Cl)=C(Cl)C(Cl)=C(Cl)Cl`, the Potency entry was “inactive”.

For `C=CC(=O)OCC(CC)(COC(=O)C=C)COC(=O)C=C`, the Potency was 22.5 µM (active) and 9.77 µM (active).

For `CCOP(=S)(OCC)SCn1c(=O)oc2cc(Cl)ccc21`, the Potency entry is “inactive”.

For the molecule `CCCCOCCOC(C)=O`, the Potency entry is “inactive”.

For the molecule `O=NN1CCOCC1`, the Potency result was “inactive”.

Take `N#Cc1nn(-c2c(Cl)cc(C(F)(F)F)cc2Cl)c(N)c1S(=O)C(F)(F)F` (stereo not given): the Potency result was “inactive”.

As for `C[N+](C)(C)CC(=O)[O-]`, the Potency result is “inactive”.

`CC(C)(O)C(=O)Nc1ccc([N+](=O)[O-])c(C(F)(F)F)c1`: the Potency entry is “inactive”.

Turning to `C=CC(Cl)CCl` (stereo not given), the Potency entry was “inactive”.

As to `COc1ccc(O)c(C(C)(C)C)c1`, the Potency result was “inactive”.

With `CC1(C)C(C(=O)OC(C#N)c2cccc(Oc3ccccc3)c2)C1(C)C` (stereo not given), the Potency entry is “inactive”.

With `CC(C)CON=O`, the Potency entry was “inactive”.

As to `COP(=S)(OC)Oc1ccc(S(=O)(=O)N(C)C)cc1`, the Potency result is “inactive”.

`CC1(C)Cc2cccc(O)c2O1`: the Potency result is “inactive”.

For `c1ccc(C2CO2)cc1` (stereo not given), the Potency result was “inactive”.

The values above are taken from PubChem BioAssay (Tox21).
